# Data as given in the supplement of paper PMC10338343.
# ± gives the standard deviation.
# Test system: MILI (PIWIL2) piRISC loaded with piRNA #1 (26 nt)
# Assay: pre-steady-state target cleavage rate (min^-1); guide: piRNA #1 5'p-UGAGGUAGUAGGUUGUAUAGUAUCCA; MIWI and MILI are mouse PIWI proteins and EfPiwi is from a freshwater sponge; tags in brackets are library labels; higher = faster piRNA-guided slicing of the target
# Settings: auxiliary factor: 500 nM mouse GTSF1
# How it was run: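 The pre-steady-state cleavage rate came from a burst-and-steady-state fit to pooled data from three Cleave-'n-Seq trials, in which uncleaved targets were sequenced and normalised to depth and to weakly complementary targets. Each reaction held 0.1 nM transcribed, DNA-blocked target RNA library and 1 nM active affinity-purified piRISC carrying one synthetic guide, with or without 500 nM GTSF1 partner protein, in HEPES–potassium acetate buffer at 33 °C for 0–8 or 0–960 min. k3 was capped at 0.0001 min^-1.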
sequence,measurement,value
GGAGACCUAACUAUACAACCUACCUACCUCA,pre-steady-state target cleavage rate,0.0837 ± 0.018
GGAGACCUUACUAUACAACCUAAUACCUCA,pre-steady-state target cleavage rate,0.102 ± 0.014
GGAGACCUAUGAUUACAACCUACUACCACA,pre-steady-state target cleavage rate,0.00372 ± 0.0023
GGAGACGAUAGUAUAGAACCUACUACCUCA,pre-steady-state target cleavage rate,0.158 ± 0.013
GGAGACCUAUGAUAUGUACCUAGUACCUCA,pre-steady-state target cleavage rate,< 0.0001
GGAGUGGAUACUAUACAACCUACUACCUGA,pre-steady-state target cleavage rate,0.0915 ± 0.011
GGAGACCUAUGAUAACAACCUACCUACCUCA,pre-steady-state target cleavage rate,0.00593 ± 0.003
GGAGACCUAACUUUACAACCUACUACGUCA,pre-steady-state target cleavage rate,0.0224 ± 0.01
GGAGACCUUACUAUACAACCUACUUCGUCA,pre-steady-state target cleavage rate,0.0614 ± 0.015
GGAGACCUAUGAUAUGUACCUACAAGCUCA,pre-steady-state target cleavage rate,< 0.0001
GGAGACCUAUCUAACAACCUACUACCUCA,pre-steady-state target cleavage rate,0.0222 ± 0.0049
GGAGACCUAUGAUAACAUCCUACUUCCUCA,pre-steady-state target cleavage rate,0.00421 ± 0.0027
GGAGACCUAUCUAUACAACCUACUCCCUCA,pre-steady-state target cleavage rate,0.0608 ± 0.0097
GGAGACCAUACUAUACAACCUACUACCUCU [g2:g23:cont:t1U],pre-steady-state target cleavage rate,0.254 ± 0.024
GGAGACCUAUCUAUACCACCUACUACCUCA,pre-steady-state target cleavage rate,0.095 ± 0.017
GGAGACGAUACUUUACAACCUACUACCACA,pre-steady-state target cleavage rate,0.2 ± 0.025
GGAGACCUUACUAUUCAACCUAGUACCUCA,pre-steady-state target cleavage rate,0.0486 ± 0.011
GGAGACCUAACUAUGACAACCUACUACCUCA,pre-steady-state target cleavage rate,0.0415 ± 0.0097
GGAGACCAUACUAUACAAGCUACUAGCUCA,pre-steady-state target cleavage rate,0.0756 ± 0.022
GGAGACCUAUCUAUACAAGGUACUACCUCA,pre-steady-state target cleavage rate,0.0563 ± 0.0083
GGAGACCUAUGAUAUGUACCUACUACCUGCA,pre-steady-state target cleavage rate,< 0.0001
GGAGUGGAUACUAUAGAACCUACUAGCUCA,pre-steady-state target cleavage rate,0.00733 ± 0.0025
GGAGACCUAUGAUUACAACCGUACUACCUCA,pre-steady-state target cleavage rate,0.00334 ± 0.0031
GGAGACCUAACUAUACAACUUACUACCUCA,pre-steady-state target cleavage rate,0.0179 ± 0.0043
GGAGACCUUUCUAUACAACCAACUACCUCA,pre-steady-state target cleavage rate,0.00462 ± 0.0029
GGAGACCUAUGAUAUGUUCCUACUACCUCA [g2:g12:cont:t1A],pre-steady-state target cleavage rate,< 0.0001
GGAGACCUAUCUAUACAACCUACUCACCUCA,pre-steady-state target cleavage rate,0.0886 ± 0.011
GGAGACCUAUCUAUACAAGGAUGAUGGAGA [g13:g20:cont:t1A],pre-steady-state target cleavage rate,< 0.0001
GGAGACCUAUCUAUACAUCCAACUACCUCA,pre-steady-state target cleavage rate,0.00941 ± 0.0034
GGAGACCUAUGAUUACAACCUACUACCUUCA,pre-steady-state target cleavage rate,0.00664 ± 0.0022
GGAGACCUAUGAUAACAACCUACUACCGUCA,pre-steady-state target cleavage rate,0.00366 ± 0.0026
GGAGACGAUACUAAACAACCUACAACCUCA,pre-steady-state target cleavage rate,0.116 ± 0.013
GGAGACCUAUGUAUACAACCUACUAUCUCA,pre-steady-state target cleavage rate,0.0416 ± 0.0058
GGAGACCUAUCUAUAUCAACCUACUACCUCA,pre-steady-state target cleavage rate,0.00847 ± 0.0035
GGAGACCUAUGAUUACAAGCUACUAGCUCA,pre-steady-state target cleavage rate,0.00635 ± 0.0034
GGAGAGGAUACUUUACUACCUACUACCUCA,pre-steady-state target cleavage rate,0.161 ± 0.011
GGAGACCUAACUAUACAACCUACUUCGUCA,pre-steady-state target cleavage rate,0.0423 ± 0.017
GGAGACCUAUGUAUACAACCUACUAGCCUCA,pre-steady-state target cleavage rate,0.0572 ± 0.013
GGAGACCUAUGUAUACAACCAUACUACCUCA,pre-steady-state target cleavage rate,0.00475 ± 0.0025
GGAGACCUAUGAUUACAUCCUACUACCACA,pre-steady-state target cleavage rate,0.0105 ± 0.0035
GGAGACCUUACUUUACUACCUACUACCUCA,pre-steady-state target cleavage rate,0.0948 ± 0.01
GGAGACCAUACUAUACAACCUAUACCUCA,pre-steady-state target cleavage rate,0.016 ± 0.0051
GGAGACCUAACUUUACAAGCUACUACCUCA,pre-steady-state target cleavage rate,0.135 ± 0.025
GGAGACCUAUGUAUACAAGCUACUACCUGA,pre-steady-state target cleavage rate,0.0868 ± 0.015
GGAGACCUAUGAAUACAUCCUACUACCACA,pre-steady-state target cleavage rate,0.0133 ± 0.0041
GGAGACCUAUGAUAUGUACCUACUGACCUCA,pre-steady-state target cleavage rate,< 0.0001
GGAGACCUAACUAGUACAACCUACUACCUCA,pre-steady-state target cleavage rate,0.0828 ± 0.019
GGAGACCUAACAUACAACCUACUACCUCA,pre-steady-state target cleavage rate,0.0208 ± 0.009
GGAGUGGAAACUAUACAACCUACAACCUCA,pre-steady-state target cleavage rate,0.0962 ± 0.023
GGAGACCUAUGUAUACAUCCUACUAGCUCA,pre-steady-state target cleavage rate,0.0312 ± 0.0078
GGAGACCUAUCAAAACAACCUACUACCUCA,pre-steady-state target cleavage rate,0.0082 ± 0.0029
GGAGACCUAUCUAUUCAAGCUACUACCUCA,pre-steady-state target cleavage rate,0.196 ± 0.015
GGAGACCUUACUAUACAACCUUCAACCUCA,pre-steady-state target cleavage rate,0.00437 ± 0.003
GGAGACGAUACUACACAACCUACUACCUCA,pre-steady-state target cleavage rate,0.203 ± 0.019
GGAGACCUUACUAUAGUACCUACUACCUCA,pre-steady-state target cleavage rate,0.119 ± 0.0098
GGAGAGGAUACUAUUGUACCUACUACCUCA,pre-steady-state target cleavage rate,0.131 ± 0.0096
GGAGACCAUACUAAACAACCUACUUCCUCA,pre-steady-state target cleavage rate,0.068 ± 0.011
GGAGACCUAUGAAUACAACCUGCUACCUCA,pre-steady-state target cleavage rate,0.00274 ± 0.0027
GGAGACCUAACAAUACAACCUACUAGCUCA,pre-steady-state target cleavage rate,0.0462 ± 0.017
GGAGACCUUACUAUACUACCUUCUACCUCA,pre-steady-state target cleavage rate,0.0109 ± 0.0029
GGAGACCUUACUAUACUACGUACUACCUCA,pre-steady-state target cleavage rate,0.0307 ± 0.0046
GGAGACCUAUGUAUACAACCUACUAACCUCA,pre-steady-state target cleavage rate,0.0935 ± 0.013
GGAGACCUUAGUAUACAACCUACUACGUCA,pre-steady-state target cleavage rate,0.0155 ± 0.0047
GGAGACCUAUGAAUACUACCUACAACCUCA,pre-steady-state target cleavage rate,0.00497 ± 0.0016
GGAGACCUAUCUUUACAACCUAGUACCUCA,pre-steady-state target cleavage rate,0.00897 ± 0.003
GGAGUGGAUACUAUUGAACCUACUACCUCA,pre-steady-state target cleavage rate,0.0784 ± 0.0078
GGAGACCUAUGUUUACAACCUACUACCACA,pre-steady-state target cleavage rate,0.0147 ± 0.0041
GGAGACCUAUGAAUACAACCUACUAACUCA,pre-steady-state target cleavage rate,0.00512 ± 0.0027
GGAGACCAUACUAUACAUCCUACUACCUGA,pre-steady-state target cleavage rate,0.23 ± 0.034
GGAGACCUAUGUAUACUACCUACAACCUCA,pre-steady-state target cleavage rate,0.0574 ± 0.0091
GGAGACCUAUGAUAUGUACCUACUACCCA,pre-steady-state target cleavage rate,< 0.0001
GGAGACCUAAGUAUACAACCUACUACCACA,pre-steady-state target cleavage rate,0.0885 ± 0.012
GGAGACCAUACUAUACUACCAACUACCUCA,pre-steady-state target cleavage rate,0.00547 ± 0.0022
GGAGACCUAUGAUUACAACCUACUACCUACA,pre-steady-state target cleavage rate,0.00666 ± 0.0024
GGAGACCUAACUAUAGAUCCUACUACCUCA,pre-steady-state target cleavage rate,0.203 ± 0.026
GGAGACCUAUGAUAACAAACUACUACCUCA,pre-steady-state target cleavage rate,0.0114 ± 0.0029
GGAGACCUAUGAAUACAAGCAACUACCUCA,pre-steady-state target cleavage rate,0.00265 ± 0.0026
GGAGACCUAUGAUGACAACCUACUACCUCA,pre-steady-state target cleavage rate,0.00556 ± 0.0019
GGAGACCAUACUAUUCUACCUACUACCUCA,pre-steady-state target cleavage rate,0.178 ± 0.017
GGAGACCUAUGAUAUGUUGCUACUACCUCCA,pre-steady-state target cleavage rate,< 0.0001
GGAGACCUUAGAUUACAACCUACUACCUCA,pre-steady-state target cleavage rate,0.0208 ± 0.007
GGAGACCUAUGAUAUGUUCCUUCUACCUGA,pre-steady-state target cleavage rate,< 0.0001
GGAGACCUUACUAUACAACGUUCUACCUCA,pre-steady-state target cleavage rate,0.00546 ± 0.0015
GGAGACCUAUCUAUACAACCUAAUACCUCA,pre-steady-state target cleavage rate,0.0234 ± 0.0057
GGAGACCUAACUAUAGCAACCUACUACCUCA,pre-steady-state target cleavage rate,0.0973 ± 0.023
GGAGUGGAUAGUAUUCAACCUACUACCUCA,pre-steady-state target cleavage rate,0.106 ± 0.011
GGAGACCUAUGAAUACAACCUACUACGUCA,pre-steady-state target cleavage rate,0.00355 ± 0.0021
GGAGACCUAUCUAUACAACCAACUACGUCA,pre-steady-state target cleavage rate,0.00385 ± 0.0021
GGAGACCUAUGAACACAACCUACUACCUCA,pre-steady-state target cleavage rate,0.0162 ± 0.0041
GGAGACCUUACUAAACAAGCUACUACCUCA,pre-steady-state target cleavage rate,0.231 ± 0.018
GGAGACCUAUGAAUACAACCUACAACCUCA,pre-steady-state target cleavage rate,0.0078 ± 0.0029
GGAGACCUAUGUAUUCAACCUACUACGUCA,pre-steady-state target cleavage rate,0.00786 ± 0.0022
GGAGACCUUACUAAACAACCUACUACGUCA,pre-steady-state target cleavage rate,0.0571 ± 0.01
GGAGACCUAUGUAUACUACCUACUACCACA,pre-steady-state target cleavage rate,0.0548 ± 0.008
GGAGACCUAUCUAUAGAACGUACUACCUCA,pre-steady-state target cleavage rate,0.00596 ± 0.0017
GGAGUGGAUUCUAUACAACCUACAACCUCA,pre-steady-state target cleavage rate,0.0777 ± 0.0074
